Bioassay records (PubChem)
In the library only some 10% were active in any assay of this set; here they are far more common.
JMJD2A Tudor = qHTS Assay for Inhibitors of JMJD2A-Tudor Domain | Lysine-specific demethylase 4A (Homo sapiens), O75164 | AlphaScreen JMJD2A-Tudor / H3K4me3 peptide binding | Potency, µM (top dose mostly 114 µM), most hits filed as inhibitors | hit rate 4.4% among 390,000 | AID 504339, 2011; further: nearly all actives have a fitted effect of over 50% in size
BAZ2B block = qHTS Assay for Inhibitors of BAZ2B; hit rate 4.4% among 360,000; AlphaScreen BAZ2B-H3K14Ac peptide displacement; AID 504333, 2011; Potency, µM (top dose mostly 114 µM), hits mostly inhibitors; further: nearly all actives have a fitted effect of over 60% in size
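Multi-concentration screen (max 110 uM) measuring displacement of acetylated histone H3 peptide from BAZ2B by AlphaScreen, using 50 nM protein, 50 nM peptide and 10 ug/mL streptavidin donor plus Ni-chelate acceptor beads.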
CtBP-E1A inh = qHTS Assay for Inhibitors of the CtBP/E1A Interaction; CtBP / adenovirus E1A interaction (AlphaScreen); AlphaScreen GST-E1A/His-CtBP binding, 1536-well; stronger effect = lower value; activity change, % (concentration not given with the values); hit rate 0.49% among 340,000; AID 651724, 2012; in the data active means activity change below about -65%; inconclusive means mostly about -30% to -63%
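Steps: dispense buffer (Tris pH 8.0, NaCl 300 mM, TCEP 1 mM, BSA, Tween 20); add 5X protein mix (GST-E1A, His-CtBP, 125 nM each); pin 23 nL compound; 2 h at 37 °C, dark; add 5X beads (50 ug/mL); 1 h; read.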
HP1b binding inh = HTS for Inhibitors of HP1-beta Chromodomain Interactions with Methylated Histone Tails. Chromobox protein homolog 1 (Homo sapiens), P83916. AlphaScreen HP1-beta / biotin-H3K9me3 peptide binding. Potency, µM (highest dose often 114 µM), actives largely listed as inhibitors. hit rate 0.56% among 390,000; further: nearly all actives have a fitted effect of over 70% in size
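Compound inhibition of the preformed complex between 50 nM HP1-beta and 50 nM biotinylated H3K9me3 peptide was read by AlphaScreen. Buffer was PBS pH 7.4 with 0.01% Tween-20. Incubations ran 30 min at room temperature, with 10 ug/mL donor/acceptor beads.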
G9a inh = qHTS Assay for Inhibitors of Histone Lysine Methyltransferase G9a; Histone-lysine N-methyltransferase EHMT2 (Homo sapiens), Q96KQ7; G9a H3K9 monomethylation, AlphaScreen, 2 h; Potency, µM (series often up to 102 µM), usual class: inhibitors; hit rate 8.8% among 350,000; further: nearly all actives have a fitted effect of over 75% in size
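Using a bead-based AlphaScreen, monomethylated H3K9 product from 2 h room-temperature reactions (G9a 20 nM, peptide 500 nM, SAM 20 uM) was detected with 0.5 ug/mL rabbit anti-H3K9me1 antibody.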
Six1-Eya2 blk = qHTS Assay for Inhibitors of the Six1/Eya2 Interaction | Homeobox protein SIX1 (Homo sapiens) + Protein phosphatase EYA2 (Homo sapiens), … | AID 651725, 2012 | AlphaScreen GST-Six1/His-Eya2 binding, biochemical; stronger effect = lower value | hit rate 0.56% among 360,000 | activity change, % (test concentration not listed); in the data active means activity change below about -65%; inconclusive means mostly about -30% to -63%
Target sequence (O00167 whole entry, looked up): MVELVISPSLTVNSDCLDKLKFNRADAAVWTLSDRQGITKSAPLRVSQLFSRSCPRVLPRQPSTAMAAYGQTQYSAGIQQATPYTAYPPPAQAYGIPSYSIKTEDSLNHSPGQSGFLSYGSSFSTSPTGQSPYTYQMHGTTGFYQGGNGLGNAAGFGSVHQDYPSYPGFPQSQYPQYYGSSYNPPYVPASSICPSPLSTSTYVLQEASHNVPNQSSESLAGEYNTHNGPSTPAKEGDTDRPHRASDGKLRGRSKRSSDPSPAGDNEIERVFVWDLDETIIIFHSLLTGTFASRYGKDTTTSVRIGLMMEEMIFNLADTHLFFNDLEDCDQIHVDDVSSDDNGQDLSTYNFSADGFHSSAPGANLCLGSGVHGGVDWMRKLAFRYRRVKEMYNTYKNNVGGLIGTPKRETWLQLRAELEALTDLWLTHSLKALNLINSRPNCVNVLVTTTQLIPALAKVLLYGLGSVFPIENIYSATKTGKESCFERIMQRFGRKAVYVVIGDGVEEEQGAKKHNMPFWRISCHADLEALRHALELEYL
Target sequence (Q15475 whole entry, looked up): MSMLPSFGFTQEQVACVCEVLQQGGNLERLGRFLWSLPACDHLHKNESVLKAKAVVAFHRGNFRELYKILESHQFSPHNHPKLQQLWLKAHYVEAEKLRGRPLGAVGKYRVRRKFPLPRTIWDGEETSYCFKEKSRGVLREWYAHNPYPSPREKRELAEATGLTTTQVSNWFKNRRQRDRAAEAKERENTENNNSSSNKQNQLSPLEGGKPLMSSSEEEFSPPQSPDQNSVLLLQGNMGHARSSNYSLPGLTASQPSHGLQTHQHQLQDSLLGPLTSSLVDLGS
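AlphaScreen with GST-Six1 and His-Eya2 (5X mix: 250 nM and 500 nM), glutathione donor and nickel acceptor beads; buffer 50 mM Tris pH 8.0, 300 mM NaCl, 1 mM TCEP; 1 h at 37 C in the dark.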
Each line names hits and unclear results; the compound was inactive in the other large screens; ! = not confirmed by another sample. Unless noted, the call rests on the fitted dose curve; in most records, active means well fitted inhibition curve with a large enough effect; inconclusive means small, poorly fitted or top-dose-only effect; inactive means no such curve, though single readings can be large or run the other way.

O=C(CSc1nnc(Cc2cc(=O)[nH]c(=O)[nH]2)n1-c1ccc(Cl)cc1)NC1CCCC1	G9a inh 40µM
CC(=O)Nc1ccc(/C=C/c2nc(-c3ccccc3O)n[nH]2)cc1	none (no result: CtBP-E1A inh)
CCN(CC)c1ccc(/C=C2\NC(=O)NC2=O)cc1	none
Cc1ccc(S(=O)(=O)NC(=O)c2cc(C)n(CCCn3ccnc3)c2C)cc1	JMJD2A Tudor 56.2µM, BAZ2B block 31.6µM, G9a inh inconclusive, Six1-Eya2 blk inconclusive
Cc1ccc(N(CC(C)C)S(=O)(=O)c2nnc(NC(=O)C(C)C)s2)cc1	none (no result: CtBP-E1A inh, Six1-Eya2 blk)
C=CCn1c(COc2ccc(Cl)cc2)nnc1SCC(=O)NCC(=O)OCC	G9a inh 28µM
Cc1ccc(C(=O)N/C(=C\c2cn(S(=O)(=O)N(C)C)c3ccccc23)C(=O)NCCCn2ccnc2)cc1	JMJD2A Tudor inconclusive, BAZ2B block inconclusive, HP1b binding inh 50.1µM!
COc1ccc(Cl)cc1NC(=O)c1c(C(=O)Nc2cccc(C)c2C)sc2nc(C)cc(=O)n12	G9a inh 11µM (no result: CtBP-E1A inh, Six1-Eya2 blk)
Cc1ccc(S(=O)(=O)N2CCCCC2)cc1NC(=O)COC(=O)C1CC2C=CC1C2 (stereo unspecified)	none
CCOc1ccc(NC(=O)Cn2cc(C(=O)c3ccc(CC)cc3)c(=O)c3ccc(C)nc32)cc1	none (no result: CtBP-E1A inh, Six1-Eya2 blk)
CC1=C(C(=O)Nc2cccc(F)c2)C2(CCCCCC2)OC1=O	none (no result: CtBP-E1A inh, Six1-Eya2 blk)
COc1ccccc1Oc1ccc(-c2cnc3ccccc3n2)cc1[N+](=O)[O-]	G9a inh inconclusive
Cc1ccc(-n2[nH]c(C)c(C=Nc3cc(C)ccn3)c2=O)cc1	G9a inh inconclusive
CCCc1cc(Nc2cccc(OCC)c2)n2ncnc2n1	G9a inh 56µM
O=C(/C=C/c1ccccc1)NCCc1ccccc1	JMJD2A Tudor inconclusive, BAZ2B block inconclusive
CC(=O)Nc1cccc(S(=O)(=O)Nc2ccc(C)c(C)c2)c1	none (no result: BAZ2B block, CtBP-E1A inh, HP1b binding inh, G9a inh, Six1-Eya2 blk)
Cn1cccc1Cc1nnc(SCC(=O)NC2CCCC2)n1CCc1ccccc1	JMJD2A Tudor inconclusive, G9a inh 79µM
Cn1cccc1Cc1nnc(SCC(=O)N2CCCCCC2)n1CCc1ccccc1	G9a inh 50µM
S=C(NCC1CCCO1)N1CCN(c2ccccc2)CC1 (stereo unspecified)	none
COc1ccc(N2CCN(CCCNC(=O)c3ccc(CS(=O)(=O)c4ccc(Cl)cc4)o3)CC2)cc1	BAZ2B block 28µM, G9a inh 50µM (no result: CtBP-E1A inh)
Cn1c2[n+](c3ccc(Cl)cc3c1=O)Cc1ccccc1-2	G9a inh 28µM
O=c1cc(-c2ccccc2)[nH]c2ccc(F)cc12	G9a inh 79µM!
CCOc1ccc(-c2nc(C#N)c(NCC3CCCO3)o2)cc1 (stereo unspecified)	none
Cn1c(=O)c2c(nc(CO)n2C)n(C)c1=O	none
Cc1ccc(-c2cc(C(=O)OCC(=O)N(C)C3CCS(=O)(=O)C3)c3ccccc3n2)o1 (stereo unspecified)	JMJD2A Tudor 79µM, G9a inh 4µM
CCOc1ccccc1OCCCNCc1ccco1	JMJD2A Tudor 28.2µM, HP1b binding inh inconclusive, G9a inh inconclusive
O=C(c1ccco1)N(Cc1ccc(Cl)cc1)Cc1ccco1	BAZ2B block inconclusive, G9a inh 32µM (no result: CtBP-E1A inh)
O=C(NNc1nc2c(F)cccc2s1)C1COc2ccccc2O1 (stereo unspecified)	none
C=Cc1ccc(Cn2c(C(=O)O)c(CNCc3ccccc3)c3ccc(C)cc32)cc1	JMJD2A Tudor inconclusive, BAZ2B block 50µM, G9a inh inconclusive (no result: CtBP-E1A inh, Six1-Eya2 blk)
CCOc1ccc(C(=O)Nc2cc(-c3cn4cccnc4n3)ccc2C)cc1OCC	none (no result: CtBP-E1A inh, Six1-Eya2 blk)
COC(=O)c1[nH]c2ccccc2c1NC(=O)CN1CCN(Cc2ccc3c(c2)OCO3)CC1	JMJD2A Tudor 79µM, G9a inh inconclusive
Cc1oc(-c2ccc(F)cc2)cc1-c1nn2c(-c3ccoc3C)nnc2s1	JMJD2A Tudor 89µM, BAZ2B block 35µM, HP1b binding inh inconclusive, G9a inh inconclusive
COc1cccc(C2=CC(c3ccc(C)cc3)n3ncnc3N2)c1 (stereo unspecified)	G9a inh 40µM (no result: JMJD2A Tudor, CtBP-E1A inh, HP1b binding inh, Six1-Eya2 blk)
Cc1nc(N)sc1-c1csc(Nc2cccc(O)c2)n1	JMJD2A Tudor inconclusive, BAZ2B block 56µM, CtBP-E1A inh inconclusive, HP1b binding inh inconclusive, G9a inh 45µM, Six1-Eya2 blk -69
COc1ccc(-c2nc(CSCC(=O)N3CCN(c4ccc(OC)cc4)CC3)c(C)o2)cc1	JMJD2A Tudor inconclusive, BAZ2B block 35µM, G9a inh 11µM (no result: CtBP-E1A inh, Six1-Eya2 blk)
Cc1ccc(CN=c2c([N+](=O)[O-])nn(-c3ccc(Cl)cc3)n2O)cc1	JMJD2A Tudor inconclusive, BAZ2B block inconclusive, HP1b binding inh inconclusive, G9a inh 50µM
Cc1ccc(CN2CCN(C3CCN(C(=O)Nc4ccc(C)cc4Cl)CC3)C(=O)C2=O)cc1	none (no result: CtBP-E1A inh, Six1-Eya2 blk)
Cc1ccn2c(Nc3ccccc3C)c(-c3ccccn3)nc2c1	JMJD2A Tudor 44.7µM!, BAZ2B block 22.4µM, CtBP-E1A inh -93.3, HP1b binding inh inconclusive, G9a inh inconclusive, Six1-Eya2 blk -82.3
COc1ccc(C2(CNC(=O)C(=O)Nc3ccccc3C)CCCC2)cc1OC	none (no result: CtBP-E1A inh, Six1-Eya2 blk)
O=[S+]([O-])(NC[C@H]1CCC[C@H](CN[S+](=O)([O-])c2c(F)cccc2F)C1)c1ccc2c(c1)OCCO2	none (no result: BAZ2B block, CtBP-E1A inh, HP1b binding inh, G9a inh, Six1-Eya2 blk)
CCOc1ccc(CCNC(=O)/C=C/c2ccco2)cc1OCC	BAZ2B block inconclusive, G9a inh 35.5µM
COCCOC(=O)/C(=C/c1ccc(OC(=O)c2ccccc2)cc1)C(C)=O	G9a inh 50µM, Six1-Eya2 blk inconclusive
CN(C)c1ccc(S(=O)(=O)NCC(=O)OCC(=O)Nc2cc(Cl)cc(Cl)c2)cc1[N+](=O)[O-]	JMJD2A Tudor inconclusive, BAZ2B block inconclusive
CCO/C=C1/C(=O)N(C(C)=O)c2ccccc21	G9a inh 10µM
CN1CCN(c2ccc(-c3cccc(NC(=O)COc4ccc(Cl)cc4)c3)nn2)CC1	G9a inh 50µM
